About 2,000 (36%) of roughly 5,500 compounds were called active. Inconclusive results (about 18%) are left out. Cut-off read from the data, not from the text of the source: active = normalized growth mostly below about 0.91 (no sharp cut-off); inconclusive = no clear call, values can overlap the other calls; inactive = mostly above about 0.92. Some of the results follow.
Assay: chemical genetic growth profiling, strain panel (AID 1159580);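 note: tested at 20 µM; growth read once vehicle control cultures reached saturation at 30 °C; 1 = growth at the plate median or of vehicle wells; lower values mean less growth of the strain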
Conditions: growth OD

Measured: normalized growth

CC(=O)Nc1nnc(S(N)(=O)=O)s1
inactive: S. cerevisiae deletion strains, locus YKL009W, strain mrt4, hits give low values 1.03 | S. cerevisiae deletion strains, locus YKL068W, hits give low values 1 | S. cerevisiae deletion strains, locus YKL085W, strain MDH1 (second series), hits give low values 1.01 | S. cerevisiae deletion strains, locus YKL085W, strain MDH1, hits give low values 1.01 | S. cerevisiae deletion strains, locus YKL160W, strain elf1, hits give low values 1 | S. cerevisiae deletion strains, locus YKR026C, strain gcn3, hits give low values 1 | S. cerevisiae deletion strains, locus YKR091W, strain srl3, hits give low values 1.01 | S. cerevisiae deletion strains, locus YLL001W, strain dnm1, hits give low values 1.01 | S. cerevisiae deletion strains, locus YLL026W, hits give low values 1.01 | S. cerevisiae deletion strains, locus YLL041C, strain sdh2, hits give low values 1.01 | S. cerevisiae deletion strains, locus YLR027C, strain aat2, hits give low values 1.01 | S. cerevisiae deletion strains, locus YLR102C, strain apc9, hits give low values 0.99 | S. cerevisiae deletion strains, locus YLR113W, strain HOG1, hits give low values 0.982 | S. cerevisiae deletion strains, locus YLR221C, strain rsa3, hits give low values 0.986 | S. cerevisiae deletion strains, locus YLR258W, strain gsy2, hits give low values 1.01 | S. cerevisiae deletion strains, locus YLR262C, strain YPT6 (second series), hits give low values 1.04 | S. cerevisiae deletion strains, locus YLR268W, strain sec22, hits give low values 0.895 | S. cerevisiae deletion strains, locus YLR320W, strain mms22, hits give low values 0.99 | S. cerevisiae deletion strains, locus YLR342W, strain FKS1, hits give low values 1.02 | S. cerevisiae deletion strains, locus YLR357W, strain rsc2, hits give low values 1 | S. cerevisiae deletion strains, locus YLR370C, strain arc18, hits give low values 0.996 | S. cerevisiae deletion strains, locus YLR371W, strain rom2, hits give low values 0.945 | S. cerevisiae deletion strains, locus YLR384C, strain iki3, hits give low values 1 | S. cerevisiae deletion strains, locus YML032C, strain rad52, hits give low values 1.01 | S. cerevisiae deletion strains, locus YML120C, strain ndi1, hits give low values 1.02 | S. cerevisiae deletion strains, locus YML124C, strain tub3, hits give low values 1.01 | S. cerevisiae deletion strains, locus YMR058W, strain fet3, hits give low values 1.02 | S. cerevisiae deletion strains, locus YMR078C, strain ctf18, hits give low values 0.994 | S. cerevisiae deletion strains, locus YMR125W, strain sto1, hits give low values 0.989 | S. cerevisiae deletion strains, locus YMR129W, hits give low values 1.02 | S. cerevisiae deletion strains, locus YMR205C, strain PFK2, hits give low values 1.01 | S. cerevisiae deletion strains, locus YMR223W, strain ubp8, hits give low values 0.904 | S. cerevisiae deletion strains, locus YMR231W, strain pep5, hits give low values 0.993 | S. cerevisiae deletion strains, locus YNL071W, strain lat1, hits give low values 1.01 | S. cerevisiae deletion strains, locus YNL128W, strain TEP1, hits give low values 1 | S. cerevisiae deletion strains, locus YNL175C, strain NOP13, hits give low values 1.03 | S. cerevisiae deletion strains, locus YNL183C, strain NPR1, hits give low values 0.959 | S. cerevisiae deletion strains, locus YNL197C, strain WHI3, hits give low values 1 | S. cerevisiae deletion strains, locus YNL209W, strain ssb2, hits give low values 1.01 | S. cerevisiae deletion strains, locus YNL224C, strain SQS1, hits give low values 0.996 | S. cerevisiae deletion strains, locus YNL248C, strain rpa49, hits give low values 0.971 | S. cerevisiae deletion strains, locus YNL250W, strain rad50, hits give low values 1.01 | S. cerevisiae deletion strains, locus YNL271C, strain bni1, hits give low values 1.01 | S. cerevisiae deletion strains, locus YNL298W, strain CLA4, hits give low values 1 | S. cerevisiae deletion strains, locus YNL322C, strain KRE1 (second series), hits give low values 1.01 | S. cerevisiae deletion strains, locus YNR049C, strain mso1, hits give low values 1.02 | S. cerevisiae deletion strains, locus YNR052C, strain pop2, hits give low values 0.995 | S. cerevisiae deletion strains, locus YOL012C, strain htz1 0.275 | S. cerevisiae deletion strains, locus YOL147C, strain pex11, hits give low values 1.01 | S. cerevisiae deletion strains, locus YOR001W, strain rrp6, hits give low values 1.02 | S. cerevisiae deletion strains, locus YOR070C, strain gyp1, hits give low values 1 | S. cerevisiae deletion strains, locus YOR080W, strain dia2, hits give low values 1.01 | S. cerevisiae deletion strains, locus YOR083W, strain WHI5 (second series), hits give low values 1.02 | S. cerevisiae deletion strains, locus YOR083W, strain WHI5, hits give low values 0.993 | S. cerevisiae deletion strains, locus YOR106W, strain vam3, hits give low values 1.02 | S. cerevisiae deletion strains, locus YOR136W, strain idh2, hits give low values 0.979 | S. cerevisiae deletion strains, locus YOR144C, strain elg1, hits give low values 1.01 | S. cerevisiae deletion strains, locus YOR184W, strain ser1, hits give low values 0.885 | S. cerevisiae deletion strains, locus YOR231W, strain MKK1, hits give low values 0.987 | S. cerevisiae deletion strains, locus YOR265W, strain rbl2, hits give low values 1.01 | S. cerevisiae deletion strains, locus YOR270C, strain vph1, hits give low values 1 | S. cerevisiae deletion strains, locus YOR290C, strain snf2, hits give low values 1 | S. cerevisiae deletion strains, locus YOR316C, strain cot1, hits give low values 0.982 | S. cerevisiae deletion strains, locus YPL051W, strain arl3, hits give low values 1 | S. cerevisiae deletion strains, locus YPL078C, strain atp4, hits give low values 1.02 | S. cerevisiae deletion strains, locus YPL106C, strain sse1, hits give low values 0.998 | S. cerevisiae deletion strains, locus YPL240C, strain hsp82, hits give low values 1 | S. cerevisiae deletion strains, locus YPL256C, strain CLN2, hits give low values 0.992 | S. cerevisiae deletion strains, locus YPR119W, strain clb2, hits give low values 1.01 | S. cerevisiae deletion strains, locus YPR141C, strain kar3, hits give low values 1.01 | S. cerevisiae deletion strains, locus YPR163C, strain tif3, hits give low values 0.987 | S. cerevisiae deletion strains, locus YPR167C, strain met16, hits give low values 0.964
active: S. cerevisiae deletion strains, locus YKL190W, strain CNB1, hits give low values 0.569 | S. cerevisiae deletion strains, locus YKR001C, strain vps1, hits give low values 0.884 | S. cerevisiae deletion strains, locus YLR039C, strain RIC1, hits give low values 0.423 | S. cerevisiae deletion strains, locus YLR058C, strain SHM2, hits give low values 0.837 | S. cerevisiae deletion strains, locus YLR262C, strain YPT6, hits give low values 0.321 | S. cerevisiae deletion strains, locus YLR330W, strain CHS5, hits give low values 0.557 | S. cerevisiae deletion strains, locus YLR342W, strain FKS1 (second series), hits give low values 0.496 | S. cerevisiae deletion strains, locus YLR418C, strain cdc73, hits give low values 0.637 | S. cerevisiae deletion strains, locus YML016C, strain PPZ1, hits give low values 0.412 | S. cerevisiae deletion strains, locus YMR263W, strain SAP30, hits give low values 0.809 | S. cerevisiae deletion strains, locus YMR307W, strain GAS1, hits give low values 0.439 | S. cerevisiae deletion strains, locus YNL067W, strain RPL9B, hits give low values 0.755 | S. cerevisiae deletion strains, locus YNL233W, strain BNI4, hits give low values 0.792 | S. cerevisiae deletion strains, locus YNL307C, strain MCK1, hits give low values 0.846 | S. cerevisiae deletion strains, locus YNL322C, strain KRE1, hits give low values 0.592 | S. cerevisiae deletion strains, locus YOL006C, strain TOP1, hits give low values 0.141 | S. cerevisiae deletion strains, locus YOR061W, strain CKA2, hits give low values 0.702 | S. cerevisiae deletion strains, locus YOR069W, strain VPS5, hits give low values 0.826 | S. cerevisiae deletion strains, locus YPL241C, strain CIN2, hits give low values 0.645 | S. cerevisiae deletion strains, strain wtn01, hits give low values 0.874 | S. cerevisiae strains, strain wild type, hits give low values 0.533
